Assay results as given in the supplement of paper PMC6555819.

What was measured:
Assay in all cases: PBM binding z-score (relative to random genomic background probes); higher = stronger binding; sequences stand for … in GC…GCGATTGACAGCGTAGAATGAAGG
[1] = test system: RARb homodimer (NR concentration 270 nM)
Summary of the method: (§1)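 For binding z-scores, the reference was random background probes on custom Agilent 4×180K protein-binding microarrays. These arrays were incubated 1 h with ligand-free nuclear receptor dimers in PBS pH 7.4, 2% milk, 0.02% Triton X-100, 1 mM DTT, 0.2 mg/mL BSA and 0.4 mg/ml salmon testes DNA. Fluorescence was scanned after antibody detection of each partner (one per run) and regression-normalized.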

[2] = test system: RARg:RXRa (NR concentration 270 nM, RXRa partner concentration 90 nM)
Summary of the method: as §1

[3] = test system: RARg homodimer (NR concentration 270 nM)
Summary of the method: as §1

[4] = test system: RXRa DBDmut IVT, anti-RXR (DBD mutation: RXRa K156A/R161A, NR concentration 90 nM)
Summary of the method: as §1

[5] = test system: RXRa homodimer (NR concentration 180 nM)
Summary of the method: as §1

[6] = test system: THRa:RXRa (NR concentration 90 nM, RXRa partner concentration 90 nM)
Summary of the method: as §1

[7] = test system: THRa homodimer (NR concentration 90 nM)
Summary of the method: as §1

[8] = test system: VDR homodimer (NR concentration 270 nM)
Summary of the method: as §1

Row | Sequence | PBM binding z-score [1] | PBM binding z-score [2] | PBM binding z-score [3] | PBM binding z-score [4] | PBM binding z-score [5] | PBM binding z-score [6] | PBM binding z-score [7] | PBM binding z-score [8]
1 | CCTTCCGGGTCAAGGTTATAGCACGGGTGGTACG | 3.39 | 4.76 | 4.46 | 0.695 | 4.97 | 3.73 | 2.35 | 1.72
2 | TTACCAAGGTGAAGATCGTTGATCCCTCTGTAGA | 0.271 | 0.271 | 0.232 | -0.349 | 0.567 | 1.58 | 0.0556 | -0.499
3 | TCTTGTAGATCAGCAGGTCAAGAAAGCTGGCCAA | 2.13 | 2.22 | 1.55 | 0.289 | 2.05 | 1.89 | 0.0646 | 0.194
4 | TCAGGCAGGTGAAGGTAACTCAGGTACGCAGTCG | 0.705 | 0.13 | -0.00372 | 0.635 | 0.357 | 1.52 | 0.723 | 0.051
5 | CCGAGTAGGTTATGGGACATTCAGGCAACGGTGA | 0.969 | 0.533 | 0.86 | 0.181 | 0.607 | 0.565 | 0.413 | 0.326
6 | ATCGAAAGGTCGAGGTGAGTATAGAGAAAGGGAA | 2.86 | 4.31 | 4.51 | 0.657 | 4.3 | 2.81 | 0.624 | 0.373
7 | CGTCCAAGGTCAGAGAGGTGAGTGAATGCCGAGT | 3.85 | 4.7 | 5.44 | 3.06 | 3.79 | 3.81 | 2.28 | 2.26
